# In the library only some 10% were active in any assay of this set; here they are far more common.
# G9a block – G9a (human) methyltransferase inhibition. Q96KQ7. G9a H3K9 monomethylation, AlphaScreen, 2 h. Potency, µM (highest dose often 102 µM), for inactives: at the highest dose activity, negative = inhibition, actives largely listed as inhibitors. hit rate 8.8% among 350,000. AID 504332; also: potency is read from the fitted curve at half-maximal effect; % is scaled to controls: 0 for no effect and ±100 for the full control effect; nearly all actives have a fitted effect of over 75% in size
#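 Enzyme 20 nM + cpd, 15 min RT; add b-H3K9 pep 500 nM / SAM 20 uM; 2 h RT; anti-H3K9me1 Ab 0.5 ug/mL + SA donor / anti-rabbit acceptor beads 20 ug/mL each, 10 min; AlphaScreen read.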
# PLK1 PBD inh – inhibitors of human PLK1 polo-box domain binding; hit rate 2.8% among 360,000; Plk1 PBD binding of FITC phosphopeptide, fluorescence polarization; AID 720504; Potency, µM, for inactives: max response, negative = inhibition, hits mostly inhibitors; also: potency is read from the fitted curve at half-maximal effect; series mostly up to about 57 µM; % is scaled to controls: 0 for no effect and ±100 for the full control effect; nearly all actives have a fitted effect of over 65% in size
# MmCpn inh – inhibitors of Methanococcus maripaludis chaperonin TRiC (MmCpn). purified Mm-Cpn ATPase, ADP Transcreener TR-FRET. Potency, µM (titrated, usually from 76.9 µM), for inactives: at the top dose activity, negative = inhibition, usual class: inhibitors. hit rate 0.031% among 330,000; also: potency is read from the fitted curve at half-maximal effect; % is scaled to controls: 0 for no effect and ±100 for the full control effect; nearly all actives have a fitted effect of over 80% in size
#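 Measured: ADP formation by purified Mm-CPN. Conditions: 25 nM protein, 10 uM ATP, Tris pH 7.4 with Mg2+, K+ and DTT, 37°C for 30 min. Detection: Transcreener HTRF after 30 min at room temperature.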
# VDR inh – blocks the human vitamin D receptor | VDR-SRC2-3 peptide fluorescence polarization, 2 h | P11473 | Potency, µM, inactives show max response, negative = inhibition, actives largely listed as inhibitors | hit rate 0.93% among 400,000; also: potency is read from the fitted curve at half-maximal effect; % is scaled to controls: 0 for no effect and ±100 for the full control effect
# Target sequence (P11473 whole entry, looked up): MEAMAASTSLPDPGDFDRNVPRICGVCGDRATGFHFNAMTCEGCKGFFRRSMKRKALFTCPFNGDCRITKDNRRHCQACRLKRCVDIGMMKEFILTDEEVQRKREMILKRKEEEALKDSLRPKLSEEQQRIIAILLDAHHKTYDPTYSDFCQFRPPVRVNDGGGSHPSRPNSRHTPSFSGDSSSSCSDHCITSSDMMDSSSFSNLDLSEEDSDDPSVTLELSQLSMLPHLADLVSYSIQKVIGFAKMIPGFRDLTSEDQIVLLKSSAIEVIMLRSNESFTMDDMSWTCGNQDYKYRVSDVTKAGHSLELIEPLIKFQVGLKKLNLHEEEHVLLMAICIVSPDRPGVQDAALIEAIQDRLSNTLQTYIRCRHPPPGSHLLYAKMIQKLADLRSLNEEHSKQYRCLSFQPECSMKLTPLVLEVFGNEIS
#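 Reagent solutions, kept cold and dark, are dispensed first; compounds are then pinned in at 23 nl, plates briefly spun, and incubated 2 h at ambient temperature. Inhibition of VDR–SRC2-3 peptide binding is read by fluorescence polarization.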
# Sfp inh – inhibitors of Bacillus subtilis Sfp phosphopantetheinyl transferase. Biochemical Sfp PPTase activity, qHTS. Q9F4F7. Potency, µM, for the others: largest response in the series, negative = inhibition, actives largely listed as inhibitors. hit rate 3.5% among 310,000;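 also: the enzyme is Sfp with the accession as filed and its product quenches rhodamine fluorescence; potency is read from the fitted curve at half-maximal effect; 0% = enzyme reaction without inhibitor and -100% = no enzyme wells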
#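 With Hepes-Na pH 7.6 buffer containing 10 mM MgCl2, Sfp (15 nM) modified BHQ-2-YbbR (12.5 uM) using rhodamine-CoA (5 uM). Two reads 30 minutes apart at 525/598 nm yielded each well's rate.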
# CCT modulator – changes cytosolic chaperonin activity; purified chaperonin ATPase assay, HTRF ADP detection, 30 min; activity change, % (concentration not given with the values), hits read low; hit rate 0.3% among 360,000; AID 651819; in the data active = activity change below about -30%; also: % is scaled to controls: 0 for no effect and ±100 for the full control effect
#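 TRiC at 40 or 20 nM final (batch-dependent) in 30 mM Tris pH 7.4, 100 mM KCl, 5 mM MgCl2, 1 mM DTT, with compound at single 76 uM and 10 uM ATP, 30 min at 37 deg C. ADP detected by HTRF Transcreener, 665/615 ratio.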
# Sfp inh conf – Sfp phosphopantetheinyl transferase inhibition, confirmation | shares compounds with Sfp inh | Sfp PPTase enzymatic assay, qHTS titration | Potency, µM (titrated, usually from 114 µM), for inactives: at the highest dose activity change, negative = inhibition, most hits filed as inhibitors | hit rate 79% among 380;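 also: potency is read from the fitted curve at half-maximal effect; plate controls were uninhibited Sfp reaction for no effect and no enzyme control for full effect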
# Target sequence (Q9F4F7 whole entry, looked up): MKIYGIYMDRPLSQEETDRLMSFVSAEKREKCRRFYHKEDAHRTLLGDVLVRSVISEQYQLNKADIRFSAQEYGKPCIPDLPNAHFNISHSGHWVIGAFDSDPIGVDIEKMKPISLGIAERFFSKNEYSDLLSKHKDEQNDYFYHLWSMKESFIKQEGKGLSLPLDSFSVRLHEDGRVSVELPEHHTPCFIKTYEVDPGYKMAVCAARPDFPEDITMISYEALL
# Sfp gel assay – Inhibits B. subtilis Sfp phosphopantetheinylation; purified Sfp, gel-based phosphopantetheinylation read-out; AID 2707; Potency, µM, hits mostly inhibitors; hit rate 20% among 210; shares compounds with Sfp inh;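 active = potency below 100 µM; inconclusive = dose-dependent response but potency above 100 µM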;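 also: band intensities scaled against SCH202676 control wells before curve fitting; potency is an IC50 for inhibitors of Sfp transfer activity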
# USP1 UbRho – validation of human USP1/UAF1 inhibitors. shares compounds with VDR inh. hit rate 50% among 50. AID 540327. Ub-Rhodamine cleavage, fluorescence kinetic read. Potency, µM (series often up to 56.8 µM), for the others: top-dose activity change, negative = inhibition, usual class: inhibitors
# VDR confirm – inhibits human vitamin D receptor, primary hit validation; shares compounds with VDR inh; VDR-coactivator inhibition assay, qHTS confirmation; Potency, µM, actives largely listed as inhibitors; hit rate 89% among 840; AID 602199; also: potency is read from the fitted curve at half-maximal effect
# VDR FP – confirmation of human VDR-coactivator binding inhibitors, fluorescein label. shares compounds with VDR inh. VDR-coactivator binding, fluorescein fluorescence polarization. Potency, µM (titrated, usually from 57.1 µM), for the others: at the highest dose activity change, negative = inhibition, usual class: inhibitors. hit rate 48% among 840; also: potency is read from the fitted curve at half-maximal effect
# VDR bla reporter – confirmation of human vitamin D receptor inhibitors in reporter cells | VDR beta-lactamase reporter cells, FRET ratio; cells co-treated with VDR agonist LG190178 | hit rate 23% among 840 | Potency, µM (titrated, usually from 46.1 µM), for inactives: at the top dose activity change, negative = inhibition, actives largely listed as inhibitors | shares compounds with VDR inh; also: potency is read from the fitted curve at half-maximal effect; % is scaled to controls: 0 for no effect and ±100 for the full control effect
# VDR cytotox – cytotoxic in counter-screen for VDR inhibitors; shares compounds with VDR inh; cytotoxicity counter-screen, cell viability, qHTS; Potency, µM (doses to about 48.3 µM), for the others: at the top dose activity change, negative = cytotoxicity, most hits filed as cytotoxic; hit rate 18% among 840; AID 602204;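 also: potency is read from the fitted curve at half-maximal effect; plate controls were DMSO for no effect and high-concentration cycloheximide for full effect; nearly all actives have a fitted effect of over 75% in size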
# TbPYK confirm – confirmation of Trypanosoma brucei pyruvate kinase inhibitors; shares compounds with PLK1 PBD inh; recombinant TbPYK, Kinase-Glo ATP luminescence; Potency, µM (titrated, usually from 76.9 µM), inactives show at the highest dose activity change, negative = inhibition, actives largely listed as inhibitors; AID 720569; hit rate 67% among 890; also: potency is read from the fitted curve at half-maximal effect; % is scaled to controls: 0 for no effect and ±100 for the full control effect; nearly all actives have a fitted effect of over 70% in size
# TbPYK orthogonal – TbPYK inhibition, orthogonal confirmation; shares compounds with PLK1 PBD inh; recombinant TbPYK, ADP-Glo luminescence, 60 min; Potency, µM (top dose mostly 76.9 µM), for the others: top-dose activity change, negative = inhibition, actives largely listed as inhibitors; hit rate 62% among 890; AID 720584; also: potency is read from the fitted curve at half-maximal effect; % is scaled to controls: 0 for no effect and ±100 for the full control effect; nearly all actives have a fitted effect of over 75% in size
# The depositor's hits bear a star; i = inactive; ? = inconclusive; / = not tested or not shown; ! = not active in a repeat; [ ] = dose if it differs, or a comment. Unless noted, calls follow the shape of the dose curve; as a rule, active = well fitted curve in the direction sought with a large enough effect; inconclusive = small, poorly fitted or top-dose-only effect, or another doubt; inactive = no such curve, though single readings can be large; an effect the other way counts as inactive or inconclusive.
SMILES,G9a block,PLK1 PBD inh,MmCpn inh,VDR inh,Sfp inh,CCT modulator,Sfp inh conf,Sfp gel assay,others
CN(C)c1ccc(/C=C/[N+](=O)[O-])cc1,71µM*,-4%,0%,?,-9%,-6,/,/,VDR confirm=?;VDR FP=86%;VDR bla reporter=0%;VDR cytotox=5%
CN1CCC(n2nccc2N)CC1,0%[12.7 µM],-2%,1%,-10%,-1%,-1,/,/,
CCOC(=O)c1c(/N=C/c2c(O)n(-c3ccccc3F)c(=S)[nH]c2=O)sc2c1CCCC2,-7%[12.7 µM],24µM*,-2%,?,13µM*,-3,19µM*,/,
C[C@]12CC[C@@H]3c4cc(O)c(O)cc4CC[C@H]3[C@@H]1CC[C@@H]2O,8.9µM*,21µM*,2%,-17%,4µM*,-4,21µM*,6.2µM*,TbPYK confirm=2.2µM*;TbPYK orthogonal=3.5µM*
NC(=O)c1ncn(C2OC(CO)C(O)C2O)n1 (configuration not stated),/,/,/,9%,56µM*,/,83µM*,56µM*,
C/C(=C\c1ccc(N(C)C)cc1)[N+](=O)[O-],?,?,0%,20µM*,-7%,-1,/,/,VDR confirm=6.7*;VDR FP=?;VDR bla reporter=-134%;VDR cytotox=?
CC1COC2=C1C(=O)C(=O)c1c2ccc2c1CCCC2(C)C (configuration not stated),7.1µM*,/,/,7.1µM*,?,/,/,/,VDR confirm=?;VDR FP=14µM*;VDR bla reporter=-10%;VDR cytotox=7%
CCNC(=O)[C@@H]1O[C@@H](n2cnc3c(N)ncnc32)[C@H](O)[C@H]1O,/,/,/,2%,18%,/,/,/,
O=c1[nH]c2ccccc2n1C1CCN(CCCC(c2ccc(F)cc2)c2ccc(F)cc2)CC1,26%[12.7 µM],-7%,-4%[15.4 µM],?,45µM*!,-19,42µM*,?,USP1 UbRho=?
NC(=O)c1cn(C2OC(CO)C(O)C2O)c2ncnc(N)c12 (configuration not stated),?,1%,-2%,0%,6%,1,/,/,
CCC1(C)CC(=O)NC(=O)C1,35%[21.5 µM],/,/,-1%,15%,/,/,/,
C=C(C)[C@H]1CN[C@H](C(=O)O)[C@@H]1CC(=O)O,/,/,/,11%,?,/,/,/,
O=S(=O)(/C(=C\c1ccc(C(F)(F)F)cc1)c1nc2ccccc2[nH]1)c1ccccc1,/,-20%,/,14µM*,/,-2,/,/,VDR confirm=2.7*;VDR FP=?;VDR bla reporter=5.2µM*;VDR cytotox=?
C[C@]12CC[C@H]3[C@@H](CCC4=CC(=O)CC[C@@H]43)[C@@H]1CC[C@@H]2O,-16%[59 µM],-15%,-1%,-17%,-1%,-5,/,/,
CC(C)(C)OC(=O)c1ncn2c1[C@@H]1CCCN1C(=O)c1c(Br)cccc1-2,11%[12.7 µM],/,/,-10%,4%,/,/,/,
C[C@H]1COC2=C1C(=O)C(=O)c1c2ccc2c1CCCC2(C)C,-169%[59 µM],27µM*,/,11µM*,-2%,-2,/,/,VDR confirm=20*;VDR FP=25µM*;VDR bla reporter=-3%;VDR cytotox=9%
C=C(C)[C@H]1CN[C@H](C(=O)O)[C@H]1CC(=O)O,9%[12.7 µM],0%,/,-1%,40µM*!,-2,12%,i,
COc1ccc(OCC(=O)N2CCN(CCc3ccccn3)CC2)cc1,-5%[59 µM],/,/,3%,/,/,/,/,
CN1C(=O)/C(=C/c2ccc(Cl)s2)C(=O)NC1=S,/,1.5µM*,-3%,20µM*,13µM*,0,/,/,VDR confirm=6.7*;VDR FP=?;VDR bla reporter=?;VDR cytotox=-11%
O=C(Cn1c(=O)oc2cc(S(=O)(=O)N3CCCC3)ccc21)N1CCN(c2ccccc2F)CC1,?,-5%,-2%,-16%,7%,-6,/,/,
Nc1nc(/C(=C/CC(=O)O)C(=O)NC2C(=O)N3C(C(=O)O)=CCSC23)cs1 (configuration not stated),-10%[2.33 µM],/,/,50µM*,56µM*,/,42µM*,?,
CCOC(=O)[C@]1(C#N)[C@@H]2C=CC(C(C)=O)=CN2[C@@H](C(N)=O)[C@@H]1c1ccsc1,-45%[59 µM],?,-1%,0%,40µM*,-1,?,?,
C[C@]12CC[C@@H]3c4ccc(O)c(O)c4CC[C@H]3[C@@H]1CC[C@@H]2O,?,?,-3%,-15%,3.2µM*,0,6.6µM*,2.1µM*,TbPYK confirm=10µM*;TbPYK orthogonal=10µM*
CCN(Cc1ccc(Cl)nc1)/C(=C/[N+](=O)[O-])NC,-20%[12.7 µM],/,/,12%,27%,/,/,/,
Clc1cccc(/C=N\Nc2nccs2)c1,-19%,?,-2%,-7%,-4%,2,/,/,
C=CCn1cc(C=C2C(=O)NC(=O)NC2=O)c2ccccc21,-43%,8%,-1%,7%,-6%,-1,/,/,
CN(C)c1ccc(C(=O)c2ccc(N(C)C)cc2)cc1,?,-6%,-5%,-13%,2%,0,/,/,
Nc1ccnn1C1CCNCC1,22µM*,-1%,1%,-6%,18µM*,0,?,i,

# Screening results from PubChem.
